The list is not random: actives were taken first. Their share in the collection is about 4%.
TWEAK-Fn14 inh: blocks TWEAK-Fn14 interaction in a reporter cell assay; TWEAK-stimulated Fn14 reporter cells, luciferase luminescence, 8 h; 360,000 tested, 2% active; inhibition, % at 10 µM; AID 1159606; in the data active = inhibition above about 50%
Peg3 prom inh-1: reduces Peg3 promoter-driven luciferase expression in HeLa. inhibition, % at 20 µM. 360,000 tested, 1.7% active. HeLa PEG-Prom luciferase reporter, luminescence, overnight. AID 588405;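 active = inhibition of at least 50% at 20 µM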
KKLEB tox: CF airway cell cytotoxicity counter-screen; KKLEB CF airway cells viability, ATPlite luminescence, overnight; active compounds read low; cells stimulated with P. aeruginosa culture filtrate; activity change (cytotoxicity), % at 5 µM; 360,000 tested, 0.36% active; AID 602141;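 active = corrected activity change at or below -50% at 5 µM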
CF NFkB block: blocks PAF-induced NF-kB reporter in cystic fibrosis cells; KKLEB NF-kB-GFP reporter, GFP fluorescence overnight; inhibition, % at 5 µM; 360,000 tested, 0.86% active;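 active = at least 50% inhibition at 5 µM, scaled per plate between neutral and stimulator controls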;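 note: PAF is a Pseudomonas aeruginosa culture filtrate used as stimulus; plate controls were PAF-stimulated DMSO wells for no effect and unstimulated DMSO wells for full effect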
HIF-2a inh: HIF-2a inhibition. 360,000 tested, 0.72% active. 786-0 RCC cells HIF-2a reporter, luciferase luminescence, overnight. AID 624352. inhibition, % at 18.8 µM;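 active = inhibition of the luminescence signal of 40% or more relative to plate controls, in a single-dose primary screen at 18.75 µM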
TROY signal inh: TROY signaling inhibition; Q293 LMP1-TROYcd NF-kB luciferase reporter, 4 h; inhibition, % at 10 µM; 360,000 tested, 0.98% active; AID 1347056;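 active = compounds whose plate-normalised and pattern-corrected inhibition of the luciferase reporter signal at the single screening dose is 50% or more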
Peg3 prom inh-2: Peg3 promoter inhibition confirmation; shares compounds with Peg3 prom inh-1; HeLa PEG-Prom luciferase reporter, luminescence, overnight; inhibition, % at 20 µM; 1,300 tested, 84% active;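 active = at 20 µM dose, 40% or more inhibition averaged across four replicates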
* marks the source's active call; other numbers are inactive results; . = no result shown.

SMILES	TWEAK-Fn14 inh	Peg3 prom inh-1	KKLEB tox	CF NFkB block	HIF-2a inh	TROY signal inh	Peg3 prom inh-2
N=c1n(CC(=O)c2ccc([N+](=O)[O-])cc2)c2ccccc2n1Cc1ccccc1	2	66*	-31	3	12	-5	42*
Fc1ccc(-c2nn(-c3ccccc3)cc2CNCc2ccccc2)cc1	-1	62*	-10	0	5	-10	17
O=C(NCCCN1CCOCC1)c1cc(-c2cccs2)on1	-73	-51	3	-70	-167	-58	.
CCN(CC)CC(=O)Nc1cccc2c1C(=O)c1ccccc1C2=O	-54	8	-12	-51	-14	-62	.
CN1CCN(c2ccc(-c3cccc(NC(=O)COc4ccc(Cl)cc4Cl)c3)nn2)CC1	63*	54*	-58*	10	-67	74*	16
Cc1ccc(N2CC(C(=O)Nc3nccs3)CC2=O)cc1Cl (stereo not given)	20	90*	-32	45	-65	4	94*
COCCn1c(=NC(=O)CCS(=O)(=O)c2ccccc2)sc2cc(C(=O)OC)ccc21	-18	25	1	8	17	-16	.
CCCS(=O)(=O)c1c(S(=O)(=O)CCC)c2c(C)cccn2c1C(N)=O	15	9	7	3	7	15	.
CC(C)CC(N)c1csc(Nc2ccc(C(=O)c3ccccc3)cc2)n1 (stereo not given)	-9	53*	-22	39	2	15	94*
C#Cc1ccc(NC(=O)C2(C)CCN2C(=O)Cc2ccc(C(C)C)cc2)cc1 (stereo not given)	41	-26	0	-6	10	26	.
CCCCNC(=O)c1nc(-c2cccnc2OC)oc1-c1ccc(Cl)cc1	.	.	.	.	2	.	.
O=[N+]([O-])c1ccc(-c2cnc3ccccc3n2)cc1	-11	-207	-1	-16	-225	-55	.
COc1ccc(-n2ncc3c(N(C)C4CCCCC4)ncnc32)cc1	104*	71*	-79*	11	70*	91*	71*
Cc1ccn2c(=O)nc(SCC(=O)NCCc3ccccc3)nc2c1	-8	-3	-8	-2	12	-22	.
COc1ccc2oc3c(ccc[n+]3C)c(=O)c2c1	8	10	5	9	11	-3	.
Cc1cc2cc(C)c3nnc(SCC(=O)Nc4ccc(S(=O)(=O)N5CCCCC5)cc4)n3c2cc1C	-5	69*	-18	6	23	4	5
Cc1ccc(NC(=O)c2nc[nH]c2C(=O)NCCCCNC(=O)c2[nH]cnc2C(=O)Nc2ccc(C)cc2)cc1	5	74*	-83*	86*	-4	3	43*
O=C(Nc1cccc(Cl)c1N1CCOCC1)c1cc([N+](=O)[O-])ccc1N1CCOCC1	-12	27	-2	-18	6	21	.
CC(=NNC(=S)N1CCN(C2CCCCCC2)CC1)c1ccccn1	-8	102*	-2	6	-17	-2	99*
Cc1ccsc1/C=N/Nc1cccc(C(=O)O)c1	32	86*	6	-24	86*	-67	74*
O=C(N/N=C/c1c(O)ccc2ccccc12)c1ccc(CO)nc1	-16	55*	-4	-10	22	-3	70*
Cc1ccc(C(=O)NCCCNC(=O)COc2ccc(C)c(C)c2)cn1	23	-8	-2	9	11	-17	.
O=C(N/N=C/c1cc2cc3c(cc2nc1Cl)OCCO3)c1ccccc1O	-2	-39	9	6	-14	11	.
Cc1ccc(C(=O)COC(=O)c2nc(Cl)ccc2Cl)cc1	12	-3	8	-5	13	-27	.
C=CCc1cccc(/C=N/NC(=O)C(C)Nc2cccc(C)c2)c1O (stereo not given)	43	50*	-13	38	21	27	44*
SMILES	TWEAK-Fn14 inh	Peg3 prom inh-1	KKLEB tox	CF NFkB block	HIF-2a inh	TROY signal inh	Peg3 prom inh-2
CC[C@@H](C)[C@H](NC(=O)Cc1c(C)c2cc3c(C)c(C)oc3c(C)c2oc1=O)C(=O)O	-1	4	0	8	8	8	.
O=C(NC1CCCCCCC1O)c1ccccc1 (stereo not given)	5	-7	-6	-3	-12	4	.
COc1cc(OC)c(OC)cc1CCC(C)NCCC(c1ccccc1)c1ccccc1 (stereo not given)	0	97*	-11	5	4	-20	88*
Nc1ccc2c(c1)Cc1c(F)cccc1-2	-55	-328	12	-28	-207	-94	.
CN(C)c1ccc(/C=C/c2ccc3c4ccccc4ccc3[n+]2-c2ccccc2)cc1	74*	106*	-10	-131	96*	72*	100*
Brc1ccc(N=Nc2ccc3ccccc3n2)cc1	99*	73*	-98*	-26	62*	76*	68*
Cc1cc(/C=N/Nc2ncnc(N)c2[N+](=O)[O-])c(C)n1-c1ccccc1	98*	92*	-50*	-14	59*	83*	84*
COc1ccc(C(=O)NC2CC2)cc1OC1CCN(Cc2ccc(F)cc2Cl)CC1	-16	36	-11	26	26	0	.
Cc1cc(S(=O)(=O)N2CCOCC2)ccc1OCC(=O)NCCN1CCOCC1	0	-7	9	-5	5	-1	.
COC(=O)C1=C(C)N(Cc2ccccc2)C(=NCCc2c[nH]c3ccccc23)N[C@H]1c1cccc(C(F)(F)F)c1	12	99*	-29	28	-12	5	98*
CCc1nc(N=Nc2c(O)[nH]c3ccccc23)c2c3c(sc2n1)CCC3	12	85*	21	-38	-16	2	10
O=C(Nc1ccc(-c2cn3ccsc3n2)cc1)c1ccc(F)c(S(=O)(=O)N2CCOCC2)c1	59*	80*	25	-40	-78	40	96*
CCc1ccc(NC(=O)CSc2nc3ccccc3c(=O)n2CCCN2CCC(C)CC2)cc1	-36	93*	-14	14	-6	-38	95*
CC(=O)Nc1cccc(-c2ccnc3c2CC(C)(C(=O)Nc2cccc(OC(F)(F)F)c2)O3)c1 (stereo not given)	16	63*	-13	14	28	42	61*
O=C(NCc1nc(-c2ccc(C(F)(F)F)cc2)no1)Nc1ccc(F)cc1F	10	10	6	2	11	-2	.
CCN1CCN(Cc2ccc(NC(=O)c3cc(NC(=O)c4cnn(-c5ccccc5)c4N)cc(OC)c3)cc2C(F)(F)F)CC1	-73	-34	-8	45	-18	-36	.
COc1ccc(CN2C(=O)C(CC(=O)NC3CCCCC3)CC(C(=O)N(C(C)C)C(C)C)=C2C)cc1 (stereo not given)	-3	2	1	-2	-6	4	.
Cc1ccc(C(=O)N/C(=C\c2ccc(-c3cccc([N+](=O)[O-])c3)o2)C(=O)NCCCN(C)C)cc1	-20	87*	-12	16	-10	5	93*
COc1ccc2nc3n(c(=O)c2c1)-c1cc2ccccc2cc1C(=O)NC3Cc1ccc(O)cc1 (stereo not given)	11	78*	-1	-4	17	22	86*

Screening results as filed in PubChem BioAssay.
